Measured values reported in the supplement of paper PMC10127200.
Where a name gives a salt, the structure may show the parent alone.

Legend:
Experiment in all cases: Euclidean distance of Cell Painting phenotypic profile (signed KS, 77 features) to DMSO centroid (dimensionless distance); 5 or 10 uM (library dependent); higher = stronger phenotypic change vs DMSO (phenoactivity)
Conditions in all cases: 48 h
786-O = test system: 786-O
How it was run: (§1)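 Library compounds were applied at 10 or 5 uM, depending on the library, with 0.1% DMSO final, for 48 h to five cancer lines and a healthy fibroblast line. After staining, cells were imaged confocally at 20X across 9 fields per well, and Harmony extracted 77 features, each scored as a signed Kolmogorov-Smirnov statistic against vehicle wells on the same plate. Phenoactivity is the Euclidean distance between each profile and the median vehicle profile, with profiles first plate-position corrected, correlation-weighted and averaged over replicates at the top dose.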

A549 = test system: A549
How it was run: as §1

DU145 = test system: DU145
How it was run: as §1

FB = test system: FB
How it was run: as §1

HEPG2 = test system: HEPG2
How it was run: as §1

OVCAR4 = test system: OVCAR4
How it was run: as §1

Structure (SMILES)	Euclidean distance (786-O)	Euclidean distance (A549)	Euclidean distance (DU145)	Euclidean distance (FB)	Euclidean distance (HEPG2)	Euclidean distance (OVCAR4)
COc1ccc(-c2oc3c(CC=C(C)C)c(O[C@@H]4O[C@H](CO)[C@@H](O)[C@H](O)[C@H]4O)cc(O)c3c(=O)c2O[C@@H]2O[C@@H](C)[C@H](O)[C@@H](O)[C@H]2O)cc1 [Icariin]	0.632	0.62	0.973	0.818	0.96	0.993
COc1cccc2c1C(=O)c1c(O)c3c(c(O)c1C2=O)C[C@@](O)(C(C)=O)C[C@@H]3O[C@H]1C[C@H](N)[C@H](O)[C@H](C)O1 [Daunorubicin HCl]	5.05	5.5	5.6	4.91	4.88	5.41
CCC1(C)CC(=O)NC1=O (configuration not stated) [Ethosuximide]	0.782	1.2	1.11	0.965	0.843	1.04
Cc1cccc(N(C)C(=S)Oc2ccc3ccccc3c2)c1 [Tolnaftate]	1.29	0.815	1.01	0.908	1.96	1.36
O=C(NCCS(=O)(=O)c1ccc(C(F)(F)F)cn1)c1ccc(Cl)cc1	0.975	1.54	1.57	0.817	0.723	1.18
CC(C)CN(C[C@@H](O)[C@H](Cc1ccccc1)NC(=O)O[C@H]1CCOC1)S(=O)(=O)c1ccc(N)cc1 [Amprenavir]	1.35	1.29	1.22	1.22	1.26	1.6
CC(C)(Oc1ccc(Cl)cc1)C(=O)OCCOC(=O)c1cccnc1 [Etofibrate]	0.948	0.732	0.949	1.01	0.725	0.894
C[N+]1(C)CCC(OC(=O)C(O)(c2ccccc2)C2CCCC2)C1 (configuration not stated) [Glycopyrrolate]	1.08	0.747	1.06	1.02	0.678	1.74
Clc1ccc(CSC(Cn2ccnc2)c2ccc(Cl)cc2Cl)cc1 (configuration not stated) [Sulconazole Nitrate]	1.3	1.23	1.07	0.983	1.1	1.31
O=C(OCc1ccccc1)c1ccccc1 [Benzyl benzoate]	0.857	1.28	0.936	0.794	0.831	1.33
Oc1ccc(/C=C/c2cc(O)cc(O)c2)cc1 [Resveratrol]	2.22	1.93	1.94	1.74	0.81	1.92
CCC1=C[C@@H]2CN(C1)Cc1c([nH]c3ccccc13)[C@@](C(=O)OC)(c1cc3c(cc1OC)N(C)[C@H]1[C@@](O)(C(=O)OC)[C@H](OC(C)=O)[C@]4(CC)C=CCN5CC[C@]31[C@@H]54)C2 [Vinorelbine Tartrate]	3.19	3.7	4.27	3.46	2.97	3.03
COc1ccc([C@H]2CNC(=O)C2)cc1OC1CCCC1 [S- (+)-Rolipram]	1.12	1.46	1	0.792	1.24	1.49
CC(C)(C)C(=O)C(Oc1ccc(Cl)cc1)n1ccnc1 (configuration not stated) [Climbazole]	0.898	0.838	0.641	1.02	0.579	1.29
OC1(c2ccc(Cl)c(C(F)(F)F)c2)CCN(CCCC(c2ccc(F)cc2)c2ccc(F)cc2)CC1 [Penfluridol]	4.2	4.66	5.91	3.4	4.97	4.03
CNC[C@H](O)c1ccc(O)c(O)c1 [Epinephrine bitartrate]	0.553	0.655	0.818	0.827	0.637	0.577
COC(=O)c1ccc2c(C(=Nc3ccc(N(C)C(=O)CN4CCN(C)CC4)cc3)c3ccccc3)c(O)[nH]c2c1 [Nintedanib Ethanesulfonate Salt]	3.68	3.84	2.5	4.88	3.9	4.19
O=C1c2c(O)ccc(O)c2C(=O)c2c(NCCNCCO)ccc(NCCNCCO)c21 [Mitoxantrone HCl]	4.89	4.24	3.24	4.31	4.05	6.27
O=C(c1ccc(NS(=O)(=O)c2cccc3cccnc23)cc1)N1CCN(CC2CC2)CC1 [Mitapivat]	1.26	0.913	1.1	1.04	1.09	1.47

Structure (SMILES)	Euclidean distance (786-O)	Euclidean distance (A549)	Euclidean distance (DU145)	Euclidean distance (FB)	Euclidean distance (HEPG2)	Euclidean distance (OVCAR4)
CC#CCn1c(N2CCC[C@@H](N)C2)nc2c1c(=O)n(Cc1nc(C)c3ccccc3n1)c(=O)n2C [Linagliptin]	0.904	0.984	0.641	1.4	0.628	0.529
COC(=O)c1cc(OC)c2c(c1-c1c(C(=O)OC)cc(OC)c3c1OCO3)OCO2 [Bifendate]	1.36	1.51	0.627	1.22	0.392	1.35
NCCCCC(NC(=O)C1CCCN1C(=O)C1CSSCC(N)C(=O)NC(Cc2ccc(O)cc2)C(=O)NC(Cc2ccccc2)C(=O)NC(CCC(N)=O)C(=O)NC(CC(N)=O)C(=O)N1)C(=O)NCC(N)=O (configuration not stated) [Lypressin Acetate]	1.39	0.851	1.08	1.11	0.477	1.48
C1=N/C2=N/c3ccc(OCCN4CCCC4)c(c3)COC/C=C/COCc3cccc(c3)C(=C1)N2 [Pacritinib (SB1518)]	3.54	3.52	2.51	3.49	3.79	3.42
CC(=C(CCO)SSCC1CCCO1)N(C=O)Cc1cnc(C)nc1N (stereo in doubt) [Fursultiamine]	1.19	0.749	0.785	1.06	0.579	1.17
CC(C)(C)NCC(O)c1cc(O)cc(O)c1 (configuration not stated) [Terbutaline Sulfate]	1.21	0.707	0.835	1.27	0.547	0.825
Oc1ccc2c(c1)CC[C@H](c1ccccc1)[C@@H]2c1ccc(OCCN2CCCC2)cc1 [Lasofoxifene Tartrate]	2.93	2.42	3.01	2.8	4.32	2.5
CNCc1ccc(C)c(NC(=O)c2ccc(Nc3nc(-c4ccccc4)c4ccccc4n3)cc2)c1	5.12	4.68	3.37	4.9	5.84	4.54
CCCC(CCC)C(=O)O [Valproic acid sodium salt (Sodium valproate)]	0.85	0.706	0.534	0.529	0.677	0.959
COC(=O)Nc1nc2cc(Sc3ccccc3)ccc2[nH]1 [Fenbendazole]	2.61	2.78	3.05	2.21	2.12	2.83
N#Cc1ccnc(N2C(=O)CC[C@H]2C(=O)N(c2cncc(F)c2)[C@H](C(=O)NC2CC(F)(F)C2)c2ccccc2Cl)c1 [Ivosidenib (AG-120)]	0.973	0.609	1.95	1.1	0.986	1.55
Cc1cc(F)c(Nc2ncnc3cc(OCc4ccccc4)ccc23)cc1O	1.83	0.984	0.521	1.8	0.631	0.745
CN1CCC(=C2c3ccccc3CC(=O)c3sccc32)CC1 [Ketotifen Fumarate]	0.851	0.639	0.639	1.17	0.589	1.2
Cc1cc2c(F)c(Oc3ncnn4cc(OC[C@@H](C)OC(=O)[C@H](C)N)c(C)c34)ccc2[nH]1	2.11	1.25	1.14	1.57	0.818	1.35
O=C1CCCC(=O)C1C(=O)c1ccc(C(F)(F)F)cc1[N+](=O)[O-] [Nitisinone]	1.12	0.58	1.2	1	0.455	1.09
CN(C)CCC(c1ccccc1)c1ccccn1 (configuration not stated) [Pheniramine Maleate]	0.54	1.02	0.777	0.632	0.694	1.34
C=CCOc1ccccc1OCC(O)CNC(C)C (configuration not stated) [Oxprenolol HCl]	0.863	0.819	1.56	1.21	0.783	0.994
CCCc1ncc(C[n+]2ccccc2C)c(N)n1 [Amprolium HCl]	1.47	0.883	1.08	1.27	0.679	1.39
